This is a sample that favours compounds with a hit; in the whole collection about 12% have one here.
L major viab: inhibitors of Leishmania major promastigote growth | Leishmania major promastigotes, resazurin fluorescence viability | inhibition, % at 10 µM | 200,000 tested, 9% active; in the data active = inhibition above about 50%;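 note: promastigotes grown with compound for 44 hours at 28 °C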
WT yeast gro inh: growth inhibition of WT yeast, mitochondrial fusion screen; mitochondrial fusion phenotypic screen, WT strain; inhibition, % at 10 µM; 190,000 tested, 2.1% active; in the data active = inhibition above about 58%; tested in S. cerevisiae
CHOP inh: CHOP inhibition in unfolded protein response; CHO-K1 CHOP-promoter luciferase, tunicamycin-induced, 15-18 h; inhibition, % at 10 µM; 220,000 tested, 3.8% active;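 active = compounds that reduced the stress-induced luciferase reporter signal by more than about 70% of percent inhibition, limit read from the data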;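 note: 0% = tunicamycin plus vehicle and 100% = wells without tunicamycin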
Arbovirus anti: arbovirus infection inhibition | 200,000 tested, 0.37% active | inhibition, % at 10 µM | arbovirus infection cell-based antiviral screen; in the data active = inhibition above about 30%
Numbers without * were called inactive; nt = no result shown.

SMILES	L major viab	WT yeast gro inh	CHOP inh	Arbovirus anti
O=C1NC(CCc2ccccc2)C(=O)N1CCOc1cccc(Br)c1 (centres undefined)	15.6	0.0	-0.4	4.1
O=C(O)C1C2CCC(O2)C1C(=O)Nc1ccc(O)cc1 (centres undefined)	39.0	-5.8	-33.3	-9.5
O=C(Nc1nc(-c2ccccc2)c(-c2ccccc2)s1)c1ccc(S(=O)(=O)N2CCCC2)cc1	98.2*	-7.9	30.2	14.0
CON(c1nc(N(C)C)nc(N(C)C)n1)S(=O)(=O)c1ccccc1Cl	64.6*	nt	16.6	0.1
CCOc1ccc(-n2c(SC(C)C)nc3c(c2=O)SCC3)cc1	8.2	7.3	78.2*	0.9
CN1CCC/C1=C/C=C1\SC(=S)NC1=O	-5.3	18.5	1.8	-16.9
CCOc1ccc(-c2noc(-c3cccnc3)n2)cc1OCC	nt	nt	-8.2	nt
Cc1nnc(SCc2cc(=O)[nH]c(Nc3nc(C)c4ccccc4n3)n2)s1	83.5*	nt	nt	nt
CCOc1ccc(-c2[nH]nc3c2C(c2ccc4c(c2)OCO4)C(C#N)=C(N)O3)cc1OC (centres undefined)	50.5*	23.9	38.0	0.9
Cc1ccc(C(=O)Nc2cccc([N+](=O)[O-])c2)cc1S(=O)(=O)Nc1ccc(C(=O)O)cc1	-4.5	-4.3	12.1	0.1
Oc1cccc2c(NC(=S)Nc3ccc(SC(F)F)cc3)cccc12	-3.1	65.0*	25.0	6.2
CCOC(=O)c1nnn(-c2nonc2N)c1-c1ccc(OC)cc1	2.3	-13.8	17.6	3.3
C/C(=N\N=C(/N)SC1CC(=O)N(c2ccc(Br)cc2)C1=O)c1cccs1 (centres undefined)	99.9*	64.9*	87.2*	-17.9
CCOc1ccccc1NC(=O)CSc1nnc(-c2ccccc2Cl)n1Cc1ccco1	51.0*	-4.4	-11.3	8.0
CCc1ccc(C(=O)COC(=O)C(CCSC)NC(=O)C23CC4CC(CC(C4)C2)C3)cc1 (centres undefined)	0.8	-3.8	19.5	-0.8
CCc1nc(SCc2cccnc2)[nH]c(=O)c1C	0.8	-6.3	12.8	-0.4
CN1/C(=C\C=C2/SC(=S)NC2=O)C(C)(C)c2ccccc21	91.9*	47.5	49.5	6.5
CN(C)c1ccc(/C=C2\SC(=S)N(Nc3ncc(C(F)(F)F)cc3Cl)C2=O)cc1	-0.6	5.2	48.4	-9.4
COc1cc(OC)c2ccc(=O)oc2c1C(CCN1CCN(c2ccccc2)CC1)c1ccc(N(C)C)cc1 (centres undefined)	nt	nt	-12.4	nt
Cc1ccc(Nc2c(-c3ccccn3)nc3cc(C)ccn23)cc1	100.7*	69.4	75.5*	-24.5
CCC(=O)Nc1cc2nn(-c3ccccc3)nc2cc1Cl	-1.1	-1.4	79.0*	-0.2
COc1ccc(/C=C2\SC(=O)N(CC(=O)NNC(=O)c3ccccc3O)C2=O)cc1	-5.2	16.8	78.3*	-23.5
CCOC(=O)CNC(=O)N1CCCC(CCC(=O)NCc2ccc(F)c(F)c2)C1 (centres undefined)	-1.3	-1.1	4.7	3.7
Cc1ccc(NC(=S)NCC2CCN(C(C)c3ccccc3)C2)cc1 (centres undefined)	77.7*	9.5	11.6	12.3
Cc1ccc(N2C(=O)N(CC(=O)N3CCOCC3)C(=O)C2C)cc1 (centres undefined)	-5.1	11.7	11.7	0.1
SMILES	L major viab	WT yeast gro inh	CHOP inh	Arbovirus anti
CCNC(=S)N(CCc1ccc(S(N)(=O)=O)cc1)C1CC(=O)N(c2ccccc2)C1=O (centres undefined)	-8.5	-6.8	-17.7	-2.0
COc1cc2c3c(c1)c(C1=NC(=S)NC1=O)c(O)n3C(C)(C)C=C2C	-1.1	-6.6	38.5	3.0
COc1ccc([C@@H]2C[C@H]3CN(c4ccccc4)C(=O)[C@]34CCCN24)c(OC)c1OC	6.3	6.3	18.8	8.3
O=C(CSc1nnc(COc2ccc(Cl)cc2)o1)OC1CCCCC1	-3.6	16.3	74.4*	3.4
Brc1ccc(/C=N/Nc2ccc3ccccc3n2)cc1	1.4	60.0*	57.0	1.7
Clc1ccc(OCCSc2ncccn2)c(Br)c1	0.7	31.1	34.8	-17.2
CC(=O)c1ccc(Nc2cc(C)nc3c(C)cc(C)cc23)cc1	100.2*	25.4	-15.8	-19.9
COc1ccc2cc(-c3cc(C(=O)OCC(=O)NC4CCS(=O)(=O)C4)c4ccccc4n3)ccc2c1 (centres undefined)	60.0*	27.2	-1.3	-17.5
COc1cccc(CN2C(=O)c3cccc(N)c3C2=O)c1	-4.4	-18.3	14.3	-9.2
OCc1ccccc1N=c1ssnc1Cl	-1.4	3.0	41.5	1.2
CCOC(=O)c1cc(CC)sc1NC(=O)c1cc(OC)c(OC)c(OC)c1	1.7	-3.4	90.4*	4.0
O=C(CSCc1ccccc1)N=Nc1c(O)[nH]c2ccccc12	-3.6	10.0	22.4	-18.6
Cc1ccc(S(=O)(=O)CC(C)N2CCN(C3CCCCC3)CC2)cc1 (centres undefined)	90.4*	16.5	2.4	-4.7
CNc1oc(C)nc1S(=O)(=O)c1ccc(C)cc1	-1.4	67.6*	-13.3	6.8
CCOc1cc(C(=O)OCC(=O)Nc2cc(C)on2)ccc1OCC(C)C	-0.1	13.9	94.0*	9.7
Cc1cccc2[nH]c3c(N4CCN(C(=O)c5ccco5)CC4)ncnc3c12	82.0*	21.0	3.4	-5.4
Cc1ccc(SCCCCN2CCNCC2)cc1	99.8*	0.3	56.6	-1.0
O=C(COC(=O)CNC(=O)c1sc2ccccc2c1Cl)Nc1cc(Cl)cc(Cl)c1	-6.5	-0.2	23.7	1.8
O=C(Nc1cccc(Cl)c1)N1CCN(Cc2ccccc2)CC1	1.2	-13.1	4.7	-14.1
O=C(Nc1cccc([N+](=O)[O-])c1)c1cc2ccccc2cc1O	nt	nt	85.9*	nt
O=S(=O)(c1cccc2c(I)cccc12)N1CCCNCC1	nt	nt	1.7	nt
O=C(CCN1CCCC1Cc1ccccc1)c1ccc2c(c1)OCCO2 (centres undefined)	100.5*	-2.2	-11.1	-17.8
Cc1cc(C(=O)NN=C2CCCCCC2)c(C)o1	nt	nt	4.5	nt
O=[N+]([O-])c1ccc(O)c(/C=N\N=C2c3ccccc3-c3ccccc32)c1	35.0	24.1	79.2*	-11.2
O=C(Nc1nnc(-c2ccccn2)o1)c1cccc(Cl)c1	51.1*	30.6	2.4	-1.4
SMILES	L major viab	WT yeast gro inh	CHOP inh	Arbovirus anti
Cc1nc2ccc(NC(=O)c3cccc(S(=O)(=O)N4CC(C)OC(C)C4)c3)cc2s1 (centres undefined)	98.3*	4.4	34.7	-1.0
CN(CC(=O)NC(=O)NC(C)(C)C)CC(=O)Nc1ccccc1Cl	4.0	7.9	18.6	-2.0
Cc1cc2c(cc1C)CSC(c1ccc3ccccc3c1O)SC2	-10.8	26.7	65.0	13.2
CCN(CC)S(=O)(=O)c1ccc(C(=O)NCCN2C(=O)S/C(=C\c3cccnc3)C2=O)cc1	28.3	-14.2	-1.6	3.7
S=C(NCCc1ccccc1)NCc1cccs1	78.6*	-10.0	-15.7	1.4
N#CC(C(=O)OC1CCCCC1)c1nc2ccccc2nc1N1CCCCC1 (centres undefined)	54.0*	17.3	28.8	3.2
O=C(COC(=O)c1cc(=O)[nH]c2ccc(Br)cc12)c1ccccc1	7.3	6.1	69.9	1.7
Cc1ccc(O)c(/C=N/NC(=O)C2=NNC(c3ccccc3)(c3ccccc3)C2)c1	100.0*	-1.2	52.8	-31.2
